Assay results published in PubChem BioAssay AID651791 (National Center for Advancing Translational Sciences (NCATS), 2012).
Results filed as inconclusive are left out. Activity calls are given as the source filed them. Calls come from the whole dose curve; as a rule, active = well fitted inhibition curve with a large enough effect; inconclusive = small, poorly fitted or top-dose-only effect; inactive = no such curve, though single readings can be large or run the other way.

assay: InCell qHTS Assay for Inhibitors of the mTORC1 Signaling Pathway in MEF (Tsc2-/-, p53-/-) Cells: Hit Validation; conditions: phospho-rpS6 immunofluorescence, 24 h; activity change, negative = inhibition: at 38.3 µM (top of the series);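 note: phospho-S6 Ser235/236 signal normalized to propidium iodide cell count per well; nearly all actives have a fitted effect of over 75% in size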
Potency is the fitted concentration of half-maximal effect.

Row | Structure (SMILES) | activity change, negative = inhibition [%] | Potency
1 | CSc1ccc(CCNC(=O)C(C)n2nc(C)c3sc4ccccc4c3c2=O)cc1 (configuration not stated) | -100 | 
2 | Cn1nc(-c2ccc(OCC(=O)Nc3ccccc3)cc2)c2ccccc2c1=O | -100 | 
3 | COc1ccc(NC(=O)CSc2nc3ccccc3n2Cc2cccc(OC)c2)cc1 | -100 | 
4 | COc1ccc(-c2nnc(SCC(=O)NCc3ccccc3)nc2-c2ccc(OC)c(OC)c2)cc1OC | -100 | 
5 | Cc1cccc(N2CCN(C(=O)C3CCN(C(=O)c4cc5sccc5n4C)CC3)CC2C)c1 (configuration not stated) | -100 | 
6 | CCCCN1C(=O)C(O)(CC(=O)c2ccc(CC)cc2)c2cc(Br)ccc21 (configuration not stated) | -23.7 | 
7 | CCCCS(=O)(=O)c1oc(-c2cccs2)nc1S(=O)(=O)c1ccc(F)cc1 |  | 3.29 µM (active)
8 | CC(C)(C)c1ccc(C(=O)Nc2nnc3n2CCS3)cc1 | -100 | 
9 | CC(C)N(C(=O)CSc1nc2ccc(Cl)cc2[nH]1)c1ccccc1 | -100 | 
10 | Cc1ccc(C(=O)c2cn(CC(=O)NCc3ccccc3Cl)c3nc(C)ccc3c2=O)cc1 | -100 | 
11 | N#Cc1ccc(-c2cccs2)nc1SCc1c(F)cccc1Cl | -16.8 | 
12 | CCS(=O)(=O)c1ncc(Cl)c(C(=O)Nc2ccc(S(=O)(=O)N(C)c3ccccc3)cc2)n1 |  | 1.85 µM (active)
13 | Cc1nn(C(C)C(=O)NC2CCC(C)CC2)c(=O)c2c1sc1ccccc12 (configuration not stated) | -100 | 
14 | CCOc1ccc(S(=O)(=O)N(C(C)=O)c2ccc3oc(C)c(C(=O)OC)c3c2)cc1 | -100 | 
15 | CCc1ccccc1NC(=O)CSc1nc2c(oc3ccccc32)c(=O)n1-c1ccccc1F | -100 | 
16 | Cc1cccc(CS(=O)(=O)c2ncc(Cl)c(C(=O)NCc3ccccc3)n2)c1 |  | 10.4 µM (active)
17 | CCOc1ccc(-n2c(C)nc3c(cnn3-c3ccc(C)cc3)c2=O)cc1 | -100 | 
18 | CC(C)Cc1ccc(S(=O)(=O)N2CCC(c3ccncc3)CC2)cc1 | -100 | 
19 | CCOC(=O)N1CCN(Cc2nc3cc(NC(=O)CC)ccc3n2C(C)C)CC1 | -100 | 

Row | Structure (SMILES) | activity change, negative = inhibition [%] | Potency
20 | COc1ccc(CCN2C(=O)c3[nH]nc(-c4ccccc4O)c3C2c2ccc(OC)c(OC)c2)cc1 (configuration not stated) | -100 | 
21 | COc1ccc(CN2CCN(c3ncnc4sc5c(c34)CCCC5)CC2)cc1F | -100 | 
22 | CCc1nn(CC(=O)NCc2ccccc2)c(=O)c2cccn12 | -100 | 
23 | O=C(NC1CCCCC1)/C(=C/c1ccc(Cl)cc1)NC(=O)c1ccccc1 | -22.5 | 
24 | Cc1ccc(CN(Cc2ccco2)C(=O)c2cccc(C)c2)cc1 | -100 | 
25 | CCOc1ccccc1NC(=O)CN1C(=O)C(=O)c2ccccc21 | -100 | 
26 | Cc1ccc2occ(CC(=O)Nc3ccc(Cl)c(C(F)(F)F)c3)c2c1 | -100 | 
27 | COc1ccc(OCC(=O)Nc2ccc3nn(-c4ccc(OC)cc4)nc3c2)cc1 | -100 | 
28 | CCC1=Nc2cc(C(=O)NC3CCC(C)CC3)ccc2Sc2ccc(C)cc21 (configuration not stated) | -100 | 
29 | CCS(=O)(=O)c1ccccc1C(=O)N(Cc1cccnc1)c1nc2cc(C)c(C)cc2s1 | -100 | 
30 | CC(C)(C)C1CCc2c(sc(NC(=O)C3c4ccccc4Oc4ccccc43)c2C(N)=O)C1 (configuration not stated) | -100 | 
31 | CC1=Nc2cc(C(=O)NC3CCCCC3)ccc2Sc2ccc(Cl)cc21 | -100 | 
32 | COc1ccc(C(=O)Nc2ccc3c(c2)N(C)C(=O)c2ccccc2S3)cc1OC | -100 | 
33 | O=C(Nc1cccc(C(F)(F)F)c1)c1cnn(-c2cccc(F)c2)c1C1CCNCC1 | -100 | 
34 | CCCc1oc2ccc(NS(=O)(=O)c3ccc(OCC)cc3)cc2c1C(=O)OCC | -100 | 
35 | COCCCNC(=O)c1ccc(CSc2nc3cccnc3n2Cc2ccc(OC)cc2)cc1 | -100 | 
36 | COc1ccc(CCNC(=O)c2ccc3c(c2)N(Cc2ccccc2)CCS3)cc1OC | -100 | 
37 | CCOc1cccc(C2CC(=O)Nc3cc4c(cc32)OCCO4)c1 (configuration not stated) | -14.6 | 
